Compounds without any hit were thinned out: in the full panel of roughly 83,000, 20% have a hit.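 Each cell line was grown in a 96-well plate and treated with one concentration of compound for 48 hours. Values below 10 were considered active.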 Unmarked numbers belong to inactive results. Calls of active or inactive are those of the source.
Legend:
Test in all cases: NCI-60 one-dose screen, 48 h (100 = growth as untreated, 0 = no growth, -100 = all killed)
Conditions in all cases: 10 µM unless noted
NCI/ADR-RES ovarian = system: NCI/ADR-RES ovarian
T-47D breast = system: T-47D breast
BT-549 breast = system: BT-549 breast
MDA-MB-435 melanoma = system: MDA-MB-435 melanoma
SW-620 colon = system: SW-620 colon
MCF7 breast = system: MCF7 breast
HCT-116 colon = system: HCT-116 colon
HCC-2998 colon = system: HCC-2998 colon
KM12 colon = system: KM12 colon

SMILES	growth (NCI/ADR-RES ovarian)	growth (T-47D breast)	growth (BT-549 breast)	growth (MDA-MB-435 melanoma)	growth (SW-620 colon)	growth (MCF7 breast)	growth (HCT-116 colon)	growth (HCC-2998 colon)	growth (KM12 colon)
CC[C@H](C)[C@H](NC(=O)C12C3C4C1C1C2C3C41NC(C)=O)C(=O)N(C)[C@H](C[C@@H](OC(C)=O)c1nc(C(=O)N[C@@H](Cc2ccccc2)C[C@H](C)C(=O)OC)cs1)C(C)C (some centres undefined)	89.7%	70.1%	5.96% (active)	-32.9% (active)	21%	15.2%	6.15% (active)	24.1%	14.8%
C#C[C@]1(OC(=O)CCCCCC)CC[C@H]2[C@@H]3CCC4=CC(=O)CC[C@@H]4[C@H]3CC[C@@]21C	40.3%	37.8%	34.1%	18.3%	28.1%	76%	12%	49.9%	29.2%
CCCCC1(CCC)C(=O)NC(=S)NC1=O	102%	92.3%	107%	116%	109%	95.7%	99.2%	106%	109%
O=C1NC(=O)C(=Cc2cn(C(=O)c3ccccc3)c3ccccc23)C(=O)N1	97.1%	95.2%	105%	105%	93.7%	89.4%	102%	93.4%	108%
Clc1ccc2nnnn2n1	59.2%	57.4%	29.1%	-1.91% (active)	24.5%	19.2%	-15.9% (active)	107%	-38% (active)
COc1cc([C@@H]2c3cc4c(cc3[C@H](OC(C)=O)[C@H]3COC(=O)[C@H]23)OCO4)cc(OC)c1OC	3.8% (active)	57.8%	31.5%	-8.58% (active)	27.3%	14.9%	7.01% (active)	15%	17.8%

— PubChem BioAssay (NCI)
